Assay outcomes (PubChem)
ATXN2 expr inh = ATXN2 expression inhibition; HEK-293 ATXN2-luciferase reporter, luminescence, 24 h; Potency, µM (top dose mostly 57 µM), most hits filed as inhibitors; 0.72% of 360,000 active; AID 1745845; further: nearly all actives have a fitted effect of over 55% in size
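ATXN2-luciferase reporter cells (luciferase flanked by upstream and downstream ATXN2 gene portions) were treated 24 h at 37 °C with compounds at up to 57 uM. SteadyGlo luminescence gave expression; GF-AFC fluorescence gave viability.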
TGFb inhibitor = blocks TGF-b signaling | HepG2 CAGA-GFP TGF-b/SMAD3 reporter, GFP fluorescence, 18 h; TGF-beta stimulated, 500 pg/mL final | Potency, µM (doses to about 46.1 µM), hits mostly inhibitors | 1.2% of 410,000 active | AID 588855; further: nearly all actives have a fitted effect of over 65% in size
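Per well, imaged GFP fluorescence of HEPG2 CAGA-GFP cells gives the signal; cells get compound, then TGF-beta (500 pg/mL final), 18 h at 37 degrees C; %Activity versus -TGF-beta and +DMSO controls.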
IL1B secr inh = blocks inflammasome-driven IL-1 beta release. activity change, % at 57.5 µM. 4.7% of 360,000 active. THP-1 LPS/ATP IL-1B secretion, AlphaLISA, 16 h; active compounds read low; in the data active means activity change below about -50%; inconclusive means mostly about -30% to -49%
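Secreted IL-1B measured by AlphaLISA bead assay after 16 h compound exposure of THP-1 cells; compounds (final up to 57.5 uM) added 1 h before LPS (250 ng/mL) and ATP (1.25 mM) stimulation; lower signal means less secretion.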
S2 tox = cell viability loss in ATXN counter-screen; S2 cells (HEK-293 line with an ATXN2-luciferase reporter) viability, CellTiter-Fluor protease fluorescence, 24 h; Potency, µM (doses to about 56.7 µM), hits mostly cytotoxic; 0.49% of 400,000 active; AID 651635; further: nearly all actives have a fitted effect of over 40% in size
HepG2 viability = counter-screen for TGF-b inhibitors: cytotoxicity in HepG2 cells | Potency, µM (doses to about 46.1 µM), usual class: cytotoxic | HepG2 CAGA-GFP viability, ATP luminescence, 18 h | 0.76% of 410,000 active
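HepG2 CAGA-GFP cells (1000/well, DMEM with 1% FBS) received compound, then TGF-beta at 500 pg/mL final, and were incubated 18 hours at 37 degrees C. Viability was read by CellTiter-Glo luminescence. Media-only wells were set as complete cell-killing and DMSO as no toxicity.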
Numbers stand for hits; n = inactive; u = inconclusive; x = not tested or not shown; [ ] = another dose, or the depositor's remark. Compounds with a hit are over-represented: about 5.7% of the library has one in this group of screens. Unless noted, the call rests on the fitted dose curve; in most records, active means well fitted curve in the direction sought with a large enough effect; inconclusive means small, poorly fitted or top-dose-only effect, or another doubt; inactive means no such curve, though single readings can be large; an effect the other way counts as inactive or inconclusive.

SMILES	ATXN2 expr inh	TGFb inhibitor	IL1B secr inh	S2 tox	HepG2 viability
Cc1ccc(CNC(=O)c2c(-c3ccccc3Cl)noc2C)o1	n	n	x	n	n
O=C(CCNC(=O)c1ccc([N+](=O)[O-])cc1)NCCc1ccccc1	n	n	-57	n	n
CC(=O)c1ccc(-c2cccs2)s1	n[11.3 µM]	10µM	n	n	n
COc1ccc(C(Nc2cc(C)ccn2)c2ccc3ccc(C)nc3c2O)cc1 (centres undefined)	n	n	n	n	n
COC(=O)c1sc(N2C(=O)c3oc4ccc(C)cc4c(=O)c3C2c2ccc(O)c(OC)c2)nc1C (centres undefined)	n	n	x	n	n
CCN1CCN(c2ccc(S(=O)(=O)N3CCCCC3)cc2NC(=O)/C=C/c2ccc(Cl)cc2)CC1	u	u	-93	u	n
OC(CNCc1ccccc1F)COc1cccc2ccccc12 (centres undefined)	n	u	-70	n	n
Cc1cccc2nc3ccccc3cc12	n	n	n	n	n
COc1ccc(S(=O)(=O)N(CC(=O)Nc2cccc(C(F)(F)F)c2)c2ccc(C)cc2)cc1	n	n	x	n	n
O=C(COc1cc(F)ccc1[N+](=O)[O-])Nc1ccc(N2CCCCC2)cc1	n	n	-67	u	n
COc1ccc(OC)c(-c2ccnc(-n3ncc(C(=O)N4CCN(CCO)CC4)c3C3CC3)n2)c1	x	x	x	n	x
Cc1cc(CNC(=O)c2cnn(-c3ncc4c(n3)-c3ccccc3CC4)c2C2CC2)on1	x	x	x	n	x
CCOC(=O)c1c(NC(=O)COC(=O)c2ccc([N+](=O)[O-])cc2)sc(C(=O)N(C)C)c1C	n	n	n	n	n
O=C(NCCCN1CCN(c2ccccc2F)CC1)c1nnc(Cc2ccc(Cl)cc2Cl)o1	x	11.2µM	x	x	n
NCCCNc1ccc([N+](=O)[O-])cc1C(F)(F)F	n	n	-50.5	n	n
CC(NC(=O)Cn1ccc2cc(S(=O)(=O)N3CCCCCC3)ccc21)c1ccccc1 (centres undefined)	u	n	x	u	n
CSc1cccc(NC(=O)C2CCN(S(=O)(=O)c3ccc4c(c3)CCCN4C(=O)C3CCC3)CC2)c1	n	n	x	n	n
CCN(C(=O)Cn1nc(C)n2c(cc3cc(C)ccc32)c1=O)c1ccccc1	n	n	-51	n	n
O=C(COc1ccccc1-c1nc(-c2ccccc2)no1)Nc1cccc([N+](=O)[O-])c1	x	n	x	x	n
CN(C)CCN(Cc1ccco1)C(=O)c1cc2c(Cl)nc3ccccc3c2s1	n	n	-84	u	n
COc1ccc(/C=N/Nc2nc3ccccc3[nH]2)cc1OC	n	n	-75	n	n
COc1cc(C(c2c(C)[nH][nH]c2=O)c2c(C)[nH][nH]c2=O)ccc1OC(C)C	n	n	-70	n	n
CC(C)COc1ccc(C(=O)N2CCCCC2CCN2CCOCC2)cc1 (centres undefined)	x	n	x	x	n
Cc1cc(=O)oc2cc(O)cc(O)c12	n	n	-67.1	u	n
CCS(=O)(=O)Nc1cc(C(=O)N2CCCN(C=O)CC2)c2c(c1)nc(-c1ccccc1)n2C	x	x	x	n	x
SMILES	ATXN2 expr inh	TGFb inhibitor	IL1B secr inh	S2 tox	HepG2 viability
Cc1cc(OCc2cc(C(=O)N3CCC(Oc4cccnc4)CC3)no2)cc(C)c1Cl	n	u	-62	n	n
O=S(=O)(NCCNCC=Cc1ccc(Br)cc1)c1cccc2cnccc12	u	u	x	x	n
O=C(CN1CCc2ccccc2C1)Nc1ccc(OC(F)(F)F)cc1	n	n	-65	n	n
CC(=O)c1ccccc1NC(=O)c1ccc(OCc2c(C)noc2C)cc1	n	n	-66.4	n	n
Cc1ccc(-n2nc(CO)c(C(=O)NCCC(C)C)n2)cc1C	x	u	x	x	n
COc1ccc(C(=O)Nc2cccc(/C(C)=N\NC(=O)c3ccoc3C)c2)cc1OC	n	n	-50	n	n
CCOc1ccc(NC(=O)CN2C(=O)C(c3ccc(Cl)cc3)=NC2(C)C)cc1	x	n	x	x	n
O=C(COc1cccc2cccnc12)N/N=C/c1cccn1-c1ccc(F)cc1	u	n	-89	u	n
CCc1c(C)nc(SCc2nc(-c3ccccc3C)no2)[nH]c1=O	x	n	x	x	n
CCOc1ccc(C(=O)CSc2nc3cc(C(=O)NC4CCCC4)ccc3c(=O)n2CC2CCCO2)cc1 (centres undefined)	n	n	x	n	n
CC1CN(c2nc(-c3ccc(Br)cc3)nnc2-c2ccccc2)CC(C)N1 (centres undefined)	u	n	-105.4	u	n
COc1ccc(NC(=O)CN(C)S(=O)(=O)c2ccc(C(=O)N3CCOCC3)s2)cc1	n	n	x	n	n
O=[N+]([O-])c1ccc(NC(=S)NCCc2ccccc2)cc1	n[11.3 µM]	u	-93	n	n
Cn1c(/C(C#N)=C/c2ccc(O)cc2)nc2ccccc21	n	n	n	n	n
Cc1cccc2sc(N3CCN(C(=O)c4cccs4)CC3)nc12	n	n	-78	n	n
COc1ccc(-n2nc3c(c2NC(=O)CCl)CSC3)cc1	n	u	-106.9	u	n
CCN=C1SC(CC(=O)NCC)C(=O)N1CC (centres undefined)	n	n	n	n	n
O=C1/C(=C/c2ccccc2Cl)SC(=S)N1CCC(=O)N1CCCCC1CCO (centres undefined)	x	u	u	u	n
CCCC(=NC(C)CC)C1=C(O)CC(c2ccccc2)CC1=O (centres undefined)	n	n	-67	n	n
NC(=O)c1c(NC(=S)Nc2ccccc2)sc2c1CCCC2	n	n	n	n	n
Cc1cccc(C(=O)N2CCC(=O)N([C@H](COCc3cccc(Cl)c3)Cc3ccccc3)CC2)c1	n	x	n	u	x
Cc1ccc(C)c(CNC(=O)c2cnc3sc(N4CCCC4)nn3c2=O)c1	n	u	x	n	n
CN(C)S(=O)(=O)c1cccc(NC(=S)N/N=C/c2cc(Br)ccc2O)c1	u	u	-73	n	n
Cc1ccccc1OCC(O)CNC1CCCC1 (centres undefined)	n	n	n	n	n
CCCCCCNCc1ccc(Br)cc1	n	n	-56	n	n
CCOC(=O)c1c(NC(=O)c2cc3nc(-c4ccccc4)cc(C(F)(F)F)n3n2)sc2c1CCC(C)C2 (centres undefined)	x	n	x	x	n
COc1ccc(CCNC(=O)c2ccc3nc(-c4ccco4)c(-c4ccco4)nc3c2)cc1OC	u	n	-53	n	n
Cc1ccccc1CS(=O)(=O)c1ncc(Cl)c(C(=O)Nc2nnc(C(C)C)s2)n1	x	u	x	x	n
COc1cc(CNC2CCCC2)cc(Cl)c1OCc1ccc(F)cc1	u	n	u	u	n
CC(=O)NC(c1ccccc1)c1cc(Cl)c2cccnc2c1O (centres undefined)	7.9µM	u	n	n	n
